Experiment [1] can be described thus: compounds binding Alexa647 anti-His antibody – biochemical, small-molecule microarray, 635 nm fluorescence, artefact control for SMM control protein annotation, primary screen (AID 1128).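 Note: score merges feature fluorescence with signal-to-noise for each printed compound spot.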 The following applies: higher = more signal.
Experiment [2] has as its system Human papillomavirus type 1a E7 protein (residues 1-88). The experiment is described as follows: HPV1a E7 small-molecule binders, primary screen, biochemical, small-molecule microarray, residues 1-88, 635 nm (AID 1129). The following applies: small-molecule microarray binding, fluorescence 635 nm; higher = more signal.
Experiment [3] has as its target Focal adhesion kinase 1 (Homo sapiens) (UniProt Q05397). The experiment is described as follows: PTK2 protein binding on printed compound slides – biochemical, small-molecule microarray, 635/667 nm fluorescence, BSA, DTT, primary screen (AID 1130).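 Note: composite of spot emission at 667 nm and signal to noise over triplicate slides.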 The following applies: 635 nm fluorescence, higher = more signal.
For experiment [4], the system named is Fibrinogen (Alexa647-labelled). The experiment is described as follows: Alexa647-fibrinogen binding to printed small molecules – biochemical, small-molecule microarray, 635/667 nm fluorescence, artefact control for SMM control-protein annotation, profiling panel (AID 1131).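 Note: z-score merges 667 nm fluorescence with per-spot signal-to-noise over triplicate slides.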 The following applies: fibrinogen-A647 binding fluorescence, higher = more signal.
In experiment [5] the target is Follistatin (Homo sapiens) (UniProt P19883). The experiment is described as follows: FST protein binding to printed compounds – biochemical, small-molecule microarray, 635/667 nm fluorescence, primary screen (AID 1132). The following applies: 635 nm fluorescence, higher = more signal.
Sequence of Follistatin (Homo sapiens) (P19883 whole entry, looked up): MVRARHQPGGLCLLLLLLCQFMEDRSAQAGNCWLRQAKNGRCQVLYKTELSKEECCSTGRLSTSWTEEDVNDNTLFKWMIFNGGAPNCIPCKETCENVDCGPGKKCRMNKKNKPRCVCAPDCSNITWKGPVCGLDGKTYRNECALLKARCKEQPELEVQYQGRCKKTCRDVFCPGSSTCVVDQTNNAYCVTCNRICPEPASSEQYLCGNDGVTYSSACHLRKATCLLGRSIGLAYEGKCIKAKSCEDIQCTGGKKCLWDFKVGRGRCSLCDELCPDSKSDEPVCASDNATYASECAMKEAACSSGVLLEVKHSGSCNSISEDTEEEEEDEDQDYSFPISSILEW
The target in experiment [6] is Fibroblast growth factor 2 (Homo sapiens) (UniProt P09038). Description: basic fibroblast growth factor binding to printed compounds – biochemical, small-molecule microarray, 635/667 nm fluorescence, primary screen (AID 1133). The following applies: FGF2, fluorescence 635/667, higher = more signal.
Sequence of Fibroblast growth factor 2 (Homo sapiens) (P09038 whole entry, looked up): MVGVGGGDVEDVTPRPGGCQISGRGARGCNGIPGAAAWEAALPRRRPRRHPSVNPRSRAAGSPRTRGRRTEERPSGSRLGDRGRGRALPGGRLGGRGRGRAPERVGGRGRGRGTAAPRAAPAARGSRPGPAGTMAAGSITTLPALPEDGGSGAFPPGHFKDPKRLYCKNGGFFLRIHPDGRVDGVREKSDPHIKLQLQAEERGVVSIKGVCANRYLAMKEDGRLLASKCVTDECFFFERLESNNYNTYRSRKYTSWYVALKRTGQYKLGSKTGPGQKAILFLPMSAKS
Experiment [7] can be described thus: JC-1 mitochondrial potential readout, lung cancer cells – cell-based, A549, JC-1 fluorescence, basal, 24 h, 100 nL, profiling panel (AID 1138).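 Note: A549 lung adenocarcinoma cells under basal conditions with no added stimulus; test concentration not given here.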 The following applies: higher = more signal.
In experiment [8] the test system is Lefty1. Description: Lefty1 protein binding to printed compounds – biochemical, small-molecule microarray, 635/667 nm fluorescence, primary screen (AID 1139). The following applies: fluorescence 635/667, higher = more signal.
Experiment [9] deals with wheat germ agglutinin (Triticum aestivum), Alexa647-labelled. The experiment is described as follows: Alexa647-WGA lectin binding to printed small molecules – biochemical, small-molecule microarray, 635/667 nm fluorescence, artefact control for SMM control-protein annotation, profiling panel (AID 1140).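 Note: score merges 667 nm feature emission with signal to noise over triplicate slides.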 The following applies: WGA-A647 binding, 635 nm fluorescence, higher = more signal.

Experiment [10] concerns the target Luciferin 4-monooxygenase (Photinus pyralis) (UniProt P08659). Description: inhibition of purified Photinus pyralis luciferase – biochemical, luminescence, purified enzyme, 2006 set, primary screen (AID 1141).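 Note: cell-free assay with purified firefly luciferase at 100 ng per well in PBS; test concentration not given here.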 The following applies: purified firefly luciferase, SteadyGlo luminescence, 30 min; higher = more signal, called active from +8 up or from −8 down.
The test system of experiment [11] is Wnt5a (protein binding on small-molecule microarray). The experiment is described as follows: small molecules binding Wnt5a protein – biophysical, small-molecule microarray, 635/667 nm fluorescence, primary screen (AID 1142).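 Note: fluorescence read at 667 nm with signal to noise per printed feature.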 The following applies: 635 nm fluorescence, higher = more signal.
A short description of experiment [12]: ATP-based viability of Huh7 replicon cells – cell-based, CellTiter-Glo luminescence, basal, 48 h, cytotoxicity control for HCV replication inhibitor project, primary screen (AID 1143).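 Note: Huh7 hepatoma cells carrying a hepatitis C replication reporter with no stimulus; test concentration not given here.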 The following applies: higher = more signal, called active from +8 up or from −8 down.
Experiment [13] in a line: Pseudomonas biofilm growth suppression – PAO1 strain, BacTiter-Glo luminescence, LB-PBS, primary screen (AID 1144). The following applies: P. aeruginosa PAO1 biofilm, 12 h, higher = more signal.
The nature of experiment [14]: basal CRE-LacZ reporter activity in PC12 – cell-based, unstimulated, primary screen (AID 1145). The following applies: no forskolin, luminescence, 4.5 h, higher = more signal, called active from +8 up or from −8 down.
Experiment [15] is described as follows: forskolin-driven CRE-LacZ activity in PC12 – cell-based, CRE-LacZ reporter, forskolin-stimulated, primary screen (AID 1146).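 Note: PC12 cells with 6xCRE LacZ reporter stimulated by forskolin 10 µM; beta-galactosidase reporter signal reflecting CREB driven transcription.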 The following applies: luminescence, 4.5 h, higher = more signal, called active from +8 up or from −8 down.
In experiment [16] the target is Streptavidin (Streptomyces avidinii) (UniProt P22629). The experiment is described as follows: compounds binding control protein streptavidin – biophysical, small-molecule microarray, 635/667 nm fluorescence, artefact control for SMM compound annotation, primary screen (AID 1147).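 Note: signal reflects streptavidin binding to arrayed compounds as a control protein.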 The following applies: higher = more signal.
Sequence of Streptavidin (Streptomyces avidinii) (P22629 whole entry, looked up): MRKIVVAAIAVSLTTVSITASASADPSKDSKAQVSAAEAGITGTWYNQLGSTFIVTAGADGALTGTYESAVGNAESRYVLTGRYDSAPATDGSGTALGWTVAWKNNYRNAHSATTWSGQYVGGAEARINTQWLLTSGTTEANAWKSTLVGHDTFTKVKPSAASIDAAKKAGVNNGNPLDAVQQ
Experiment [17] is described as follows: probe aInhba binding on compound microarray – biochemical, small-molecule microarray, 635/667 nm fluorescence, primary screen (AID 1148).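 Note: score merges 667nm spot fluorescence with signal-to-noise for antibody binding to printed compounds.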 The following applies: higher = more signal.
Experiment [18] deals with Torsin-1A (Homo sapiens) (UniProt O14656). Description: TOR1A wild-type binding on microarray – cell lysate, small-molecule microarray, lysate, 635/667 nm, primary screen (AID 1149). The following applies: COS7 hTOR1A-WT lysate, 635 nm fluorescence, higher = more signal.
Sequence of Torsin-1A (Homo sapiens) (O14656 whole entry, looked up): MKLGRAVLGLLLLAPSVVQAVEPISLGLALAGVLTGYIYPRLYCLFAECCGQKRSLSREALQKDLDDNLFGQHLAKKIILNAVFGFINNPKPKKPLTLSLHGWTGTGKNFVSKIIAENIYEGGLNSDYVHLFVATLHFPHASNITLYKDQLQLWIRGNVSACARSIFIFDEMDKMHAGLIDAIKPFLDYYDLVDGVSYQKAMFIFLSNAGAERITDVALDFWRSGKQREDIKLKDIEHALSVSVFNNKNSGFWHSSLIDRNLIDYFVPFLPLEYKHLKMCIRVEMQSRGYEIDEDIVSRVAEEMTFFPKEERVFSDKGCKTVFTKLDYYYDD
For experiment [19] the target is unchanged. The experiment is described as follows: torsin A mutant lysate binding on microarrays – cell lysate, small-molecule microarray, COS7 lysate, 635/667 nm fluorescence, primary screen (AID 1150).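 Note: score pools 667 nm emission and signal to noise measuring lysate protein binding.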 The following applies: COS7 hTOR1A mutant lysate, 635 nm fluorescence, higher = more signal.
For experiment [20], the system named is Sonic hedgehog protein (Shh). The experiment is described as follows: Sonic hedgehog microarray binding compounds – biochemical, small-molecule microarray, 635/667 nm fluorescence, primary screen (AID 1151).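 Note: Shh protein binding to compounds spotted on small-molecule microarray slides; score combines spot fluorescence intensity with signal-to-noise across triplicate slides.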 The following applies: 635 nm fluorescence, higher = more signal.

The structures appear in SMILES notation. Activity calls are given as the source filed them. Unless noted, the rule behind the calls is not given here.

Sequence of Focal adhesion kinase 1 (Homo sapiens) (Q05397 whole entry, looked up): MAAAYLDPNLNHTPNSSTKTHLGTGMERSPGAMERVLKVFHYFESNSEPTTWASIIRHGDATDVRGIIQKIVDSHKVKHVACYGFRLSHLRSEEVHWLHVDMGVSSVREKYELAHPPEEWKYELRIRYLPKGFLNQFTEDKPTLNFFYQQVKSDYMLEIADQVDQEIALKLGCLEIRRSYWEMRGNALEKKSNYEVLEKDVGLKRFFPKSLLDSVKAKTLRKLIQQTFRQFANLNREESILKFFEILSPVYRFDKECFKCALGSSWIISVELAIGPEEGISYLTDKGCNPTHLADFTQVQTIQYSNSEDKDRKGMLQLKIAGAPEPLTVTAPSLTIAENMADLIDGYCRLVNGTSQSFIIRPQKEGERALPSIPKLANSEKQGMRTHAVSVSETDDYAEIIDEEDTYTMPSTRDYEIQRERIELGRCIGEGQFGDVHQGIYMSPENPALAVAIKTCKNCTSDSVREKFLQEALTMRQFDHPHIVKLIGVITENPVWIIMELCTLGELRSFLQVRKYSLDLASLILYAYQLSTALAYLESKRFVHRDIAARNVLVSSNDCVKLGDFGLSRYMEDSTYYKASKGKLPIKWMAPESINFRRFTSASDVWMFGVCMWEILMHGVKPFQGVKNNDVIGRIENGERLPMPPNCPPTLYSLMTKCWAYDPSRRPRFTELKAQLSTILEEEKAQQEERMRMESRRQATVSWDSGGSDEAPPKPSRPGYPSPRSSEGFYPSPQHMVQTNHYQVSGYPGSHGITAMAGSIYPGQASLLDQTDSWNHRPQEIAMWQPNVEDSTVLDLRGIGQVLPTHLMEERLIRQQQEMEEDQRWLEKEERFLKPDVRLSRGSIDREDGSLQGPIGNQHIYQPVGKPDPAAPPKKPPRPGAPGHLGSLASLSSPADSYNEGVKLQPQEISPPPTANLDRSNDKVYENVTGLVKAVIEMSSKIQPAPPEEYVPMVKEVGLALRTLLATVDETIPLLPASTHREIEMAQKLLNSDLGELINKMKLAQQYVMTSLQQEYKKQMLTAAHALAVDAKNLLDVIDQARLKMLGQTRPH
Sequence of Luciferin 4-monooxygenase (Photinus pyralis) (P08659 whole entry, looked up): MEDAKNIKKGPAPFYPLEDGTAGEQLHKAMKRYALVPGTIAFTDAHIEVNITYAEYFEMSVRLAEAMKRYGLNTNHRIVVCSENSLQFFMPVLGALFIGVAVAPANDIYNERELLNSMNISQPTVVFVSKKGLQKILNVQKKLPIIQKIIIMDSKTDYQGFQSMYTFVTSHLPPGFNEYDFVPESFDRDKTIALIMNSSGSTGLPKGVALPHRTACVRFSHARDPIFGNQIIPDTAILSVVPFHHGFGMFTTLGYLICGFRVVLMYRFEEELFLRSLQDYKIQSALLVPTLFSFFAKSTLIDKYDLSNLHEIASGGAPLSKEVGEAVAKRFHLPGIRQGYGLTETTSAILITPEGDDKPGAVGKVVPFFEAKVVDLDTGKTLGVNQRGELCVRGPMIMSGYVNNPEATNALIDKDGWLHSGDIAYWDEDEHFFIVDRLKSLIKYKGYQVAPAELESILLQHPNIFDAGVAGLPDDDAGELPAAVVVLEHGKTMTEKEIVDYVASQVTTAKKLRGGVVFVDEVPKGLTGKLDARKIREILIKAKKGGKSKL

On to `C=CCNC(=O)[C@@H]1[C@H]2C(=O)O[C@H](c3ccccc3)[C@H](c3ccccc3)N2[C@H](c2ccccc2OCCO)[C@@]12C(=O)N(C(=O)OCCOC)c1ccc(C#CCCO)cc12`, for which the composite z-score in experiment [1] came out at 1.91; in experiment [2], 1.21; in experiment [3] it was 0.988; in experiment [4] it was 0.414; in experiment [5] it was 0.881; in [6], 1.29. Further, the composite z-score in experiment [8] worked out at 0.711; in experiment [9], 0.971; in [11], 0.304; in experiment [16] it was 0.284; in [17] it was 0.0649; in experiment [18] it was 0.338. In addition, the values for the composite z-score in experiment [19] and in [20] were 1.35 and 1.06, respectively. The z-score in experiment [7] was -0.549; in experiment [10] it was -0.0405 (inactive); in experiment [12], -3.34 (inactive); in experiment [13], -0.976 (inactive); in experiment [14] it was -0.0768 (inactive); in experiment [15], -0.466 (inactive).

As for `CN(C)CCCC[C@@H]1NC(=O)[C@H]2C[C@@H](C(=O)O)[C@@H](c3cccc(OCCO)c3)N2C1=O`, the composite z-score was 3.17 in experiment [1]; -0.209 in [2]; 0.239 in experiment [3]; 0.564 in experiment [4]; 1.4 in experiment [5]; 0.977 in experiment [6]. The composite z-score was 1.45 in experiment [8]; 0.734 in [9]; 0.205 in experiment [11]; -0.414 in experiment [16]; 0.216 in [17]; 0.717 in [18]. Moreover, the values for the composite z-score in experiment [19] and in experiment [20] were 1.1 and 1.84, respectively. Further, the z-score in experiment [7] was 1.29; in experiment [10], -1.9 (inactive); in experiment [12], -0.0686 (inactive); in [13] it was -0.43 (inactive); in experiment [14], 0.0124 (inactive); in [15] it was 0.0684 (inactive).

Turning to `COCCOC(=O)N1C(=O)[C@@]2(c3cc(C#CCC(C(=O)OC)C(=O)OC)ccc31)[C@H](c1ccc(OCCO)cc1)N1[C@H](c3ccccc3)[C@H](c3ccccc3)OC(=O)[C@H]1[C@@H]2C(=O)N1CCCCCCC1`, the composite z-score was determined as 1 in experiment [1]; 1.21 in [2]; 0.899 in [3]; 0.686 in [4]; 1.5 in experiment [5]; 0.614 in [6]. Also, the composite z-score in experiment [8] is 0.958; in experiment [9] it was 1.37; in [11], 0.803; in [16] it was 2.53; in experiment [17], 1.91; in experiment [18] it was 2.42. Further, the composite z-score stood at 1.98 in experiment [19] and 1.58 in [20]. For the same compound, the z-score in [7] is -0.83; in experiment [10], -1.62 (inactive); in experiment [12], -1.67 (inactive); in experiment [13], -0.147 (inactive); in [14], -0.467 (inactive); in [15], -0.553 (inactive).

In the case of `C=CCN1C(=O)[C@]2(O[C@H](CCn3cc([C@H](O)c4ccccc4)nn3)[C@@H]([Si](C)(C)c3ccc(OC)cc3)[C@@H]2C)c2cc(N3C(=O)c4cccc5cccc3c45)ccc21`, the composite z-score is 0.72 in experiment [1]; 0.268 in experiment [2]; 0.33 in experiment [3]; 0.182 in experiment [4]; -0.167 in experiment [5]; 0.102 in experiment [6]. Besides, the composite z-score in experiment [8] was 0.102; in [9], 0.453; in experiment [11], 0.0898; in experiment [16] it was 0.633; in [17] it was -0.255; in [18], -0.439. Moreover, the composite z-score in experiment [19] was found to be 1.18; in [20], 0.204. In addition, the z-score in experiment [7] was 1.01; in [10], -0.719 (inactive); in experiment [12], -6.26 (inactive); in [13], -0.774 (inactive); in experiment [14], 9.81 (active); in experiment [15], -0.745 (inactive).

In the case of `Cc1ccc(S[C@]2(C(=O)NC3CC3)CC(=O)N(Cc3cc(C(F)(F)F)cc(C(F)(F)F)c3)[C@@H]2c2ccc(CO)cc2I)cc1`, the composite z-score in experiment [1] amounted to 2.99; in experiment [2] it was 1.03; in experiment [3] it was 0.941; in [4] it was 0.103; in experiment [5] it was 1.09; in experiment [6], 0.483. Moreover, the composite z-score in [8] is -0.337; in [9], 0.0196; in [11], 0.272; in experiment [16] it was 0.389; in experiment [17], 0.532; in experiment [18], -0.597. Also, the composite z-score in experiment [19] turned out to be 0.409; in experiment [20], 1.14. Besides, the z-score was -0.271 in experiment [7]; 0.717 (inactive) in experiment [10]; -0.636 (inactive) in [12]; 0.141 (inactive) in experiment [13]; -0.0243 (inactive) in experiment [14]; 1.16 (inactive) in experiment [15].

Values taken from PubChem BioAssay.
